Twelve molecules from PubChem BioAssay (EPA / NIEHS) can be followed below.

Inconclusive results are not listed. The source made the active and inactive calls. How the source made its calls: active means hit-call score of the fitted dose curve at least 0.9, where 1 is the maximum; inconclusive means response in the unintended direction; inactive means score below 0.9.

Test [1] has as its target human Acetylcholinesterase (AChE), ACHE (gene 43) (UniProt P22303). Nature of the test: NVS_ENZ_hAChE: NovaScreen (NVS) Enzymatic Assay for human Acetylcholinesterase (AChE) (AID 2283129). Summed up:
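Cell-free colorimetric enzyme-activity assay; compounds read 0.33 hour after dosing, loss of signal vs DMSO baseline. Primary screen in duplicate at 25 uM single concentration, with active compounds retested in concentration series.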

Test [2] concerns the target human Aurora Kinase A - serine/threonine-protein Kinase 6 (AurA), AURKA (gene 6790) (UniProt O14965). Nature of the test: NVS_ENZ_hAurA: NovaScreen (NVS) Enzymatic Assay for human Aurora Kinase A - serine/threonine-protein Kinase 6 (AurA) (AID 2283142). Summed up:
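Cell-free enzymatic assay with human Aurora A, 1 hour after dosing. Fluorescent substrate turnover detected after electrophoretic mobility shift separation of substrate and product. Screened at 25 uM, actives retested in concentration-response up to 50 uM.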

Test [3] has as its target human Epidermal Growth Factor Receptor (EGFR), EGFR (gene 1956) (UniProt P00533). The test can be described thus: NVS_ENZ_hEGFR: NovaScreen (NVS) Enzymatic Assay for human Epidermal Growth Factor Receptor (EGFR) (AID 2283151). Summed up: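 Cell-free kinase assay, fluorescence plus electrophoretic mobility shift separating substrate and product, read 1 hour after dosing; loss of signal vs DMSO. Duplicate screen at 25 uM, then concentration-response to 50 uM.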

The target in test [4] is human Fibroblast Growth Factor Receptor 1 (FGFR1), FGFR1 (gene 2260) (UniProt P11362). Nature of the test: NVS_ENZ_hFGFR1: NovaScreen (NVS) Enzymatic Assay for human Fibroblast Growth Factor Receptor 1 (FGFR1) (AID 2283159).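 On AC50: hits lower the signal so potencies describe inhibitors of the kinase.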 In short, it runs like this: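 Cell-free recombinant kinase with fluorescent substrate, product separated by electrophoretic mobility shift; read 1 hour after dosing, loss of signal relative to DMSO. Initial screen in duplicate at 25 uM, actives followed in concentration series.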
human Fibroblast Growth Factor Receptor 1 (FGFR1), FGFR1 (gene 2260), sequence (P11362 whole entry, looked up): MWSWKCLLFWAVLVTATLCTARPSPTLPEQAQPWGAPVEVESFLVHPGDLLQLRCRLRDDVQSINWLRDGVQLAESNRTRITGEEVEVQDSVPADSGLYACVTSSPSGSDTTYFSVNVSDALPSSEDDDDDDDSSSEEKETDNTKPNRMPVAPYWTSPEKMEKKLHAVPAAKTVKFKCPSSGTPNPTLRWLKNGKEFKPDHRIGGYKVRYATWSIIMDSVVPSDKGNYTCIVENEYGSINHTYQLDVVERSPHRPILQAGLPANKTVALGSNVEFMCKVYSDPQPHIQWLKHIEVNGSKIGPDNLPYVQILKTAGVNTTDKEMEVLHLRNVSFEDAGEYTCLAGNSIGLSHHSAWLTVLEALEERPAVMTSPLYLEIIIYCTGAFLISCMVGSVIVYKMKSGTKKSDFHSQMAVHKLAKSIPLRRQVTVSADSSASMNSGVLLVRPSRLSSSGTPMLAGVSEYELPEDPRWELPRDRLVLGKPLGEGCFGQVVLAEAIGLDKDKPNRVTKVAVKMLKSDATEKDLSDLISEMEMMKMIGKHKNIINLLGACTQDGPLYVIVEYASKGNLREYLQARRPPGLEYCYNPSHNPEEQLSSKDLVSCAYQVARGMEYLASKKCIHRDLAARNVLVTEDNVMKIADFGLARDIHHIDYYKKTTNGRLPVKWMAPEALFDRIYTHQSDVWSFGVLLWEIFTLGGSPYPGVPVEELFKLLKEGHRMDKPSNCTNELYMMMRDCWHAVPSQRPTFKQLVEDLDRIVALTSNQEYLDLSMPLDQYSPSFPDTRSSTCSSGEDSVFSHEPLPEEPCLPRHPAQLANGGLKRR

Test [5] addresses human Raf-1 Proto-Oncogene, serine/threonine Kinase (RAF1), RAF1 (gene 5894) (UniProt P04049). The test can be described thus: NVS_ENZ_hRAF1: NovaScreen (NVS) Enzymatic Assay for human Raf-1 Proto-Oncogene, serine/threonine Kinase (RAF1) (AID 2283216). Summed up:
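Cell-free recombinant kinase with specific fluorescent substrate, product separated by electrophoretic mobility shift; read 1 h after dosing. Primary screen at 25 uM in duplicate; hits then run in concentration-response up to 50 uM, fitted as loss of signal versus DMSO.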

The target of test [6] is human Tyrosine Protein Kinase Receptor Tie-2 (Tie2), TEK (gene 7010) (UniProt Q02763). The test can be described thus: NVS_ENZ_hTie2: NovaScreen (NVS) Enzymatic Assay for human Tyrosine Protein Kinase Receptor Tie-2 (Tie2) (AID 2283225). In short, it runs like this: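 Recombinant human Tie2 kinase activity was read cell-free by fluorescence with electrophoretic mobility shift, 1 hour after dosing. The screen used 25 uM in duplicate, then concentration-response up to 50 uM. Signal loss was scored against DMSO.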
human Tyrosine Protein Kinase Receptor Tie-2 (Tie2), TEK (gene 7010), sequence (Q02763 whole entry, looked up): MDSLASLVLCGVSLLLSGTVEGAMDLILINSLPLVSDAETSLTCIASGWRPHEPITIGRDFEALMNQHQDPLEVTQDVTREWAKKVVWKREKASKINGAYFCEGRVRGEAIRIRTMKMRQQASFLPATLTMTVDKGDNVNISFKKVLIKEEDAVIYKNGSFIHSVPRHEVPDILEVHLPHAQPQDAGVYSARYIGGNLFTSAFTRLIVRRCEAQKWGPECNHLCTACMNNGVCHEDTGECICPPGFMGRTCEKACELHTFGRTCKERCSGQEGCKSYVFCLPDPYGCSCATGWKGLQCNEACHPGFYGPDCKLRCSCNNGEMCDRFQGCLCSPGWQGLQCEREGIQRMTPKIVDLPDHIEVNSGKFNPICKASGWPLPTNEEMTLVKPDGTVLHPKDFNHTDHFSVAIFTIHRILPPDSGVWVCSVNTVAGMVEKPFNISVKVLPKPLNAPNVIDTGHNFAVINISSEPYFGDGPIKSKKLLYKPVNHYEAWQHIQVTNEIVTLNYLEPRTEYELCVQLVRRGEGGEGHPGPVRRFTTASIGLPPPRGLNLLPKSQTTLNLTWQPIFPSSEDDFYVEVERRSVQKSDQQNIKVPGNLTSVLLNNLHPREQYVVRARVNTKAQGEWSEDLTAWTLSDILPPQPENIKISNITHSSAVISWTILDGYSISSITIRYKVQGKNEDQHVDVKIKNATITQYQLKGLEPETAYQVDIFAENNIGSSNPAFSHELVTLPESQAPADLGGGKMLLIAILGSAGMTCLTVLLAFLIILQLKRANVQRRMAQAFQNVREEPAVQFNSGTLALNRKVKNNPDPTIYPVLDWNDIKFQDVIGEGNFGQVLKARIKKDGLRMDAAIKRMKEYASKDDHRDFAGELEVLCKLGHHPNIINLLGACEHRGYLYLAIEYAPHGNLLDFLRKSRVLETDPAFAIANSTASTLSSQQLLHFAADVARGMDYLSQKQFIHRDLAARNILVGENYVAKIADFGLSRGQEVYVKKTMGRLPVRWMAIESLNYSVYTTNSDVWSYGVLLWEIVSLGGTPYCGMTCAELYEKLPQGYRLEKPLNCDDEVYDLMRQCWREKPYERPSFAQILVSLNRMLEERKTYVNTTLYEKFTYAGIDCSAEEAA

A short description of test [7]: ATG_M_32_XSP2: Attagene TRANS-FACTORIAL Multi-Species (XSP2) HepG2 Assay for M19 Transcription Factor (Internal Marker) (AID 2283826). Summed up:
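Transfected HepG2 (multiplexed GAL4-UAS reporters), 24 h chemical exposure, 3 nM 6-alpha-fluorotestosterone + 1.5 nM norgestrel added. RNA → oligo(dT) RT → PCR → 6-FAM primer extension → HpaI cut → CE. Fitted upward vs DMSO.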

The target in test [8] is human p21 Activated Kinase 4 (PAK4), PAK4 (gene 10298) (UniProt O96013). The test can be described thus: NVS_ENZ_hPAK4: NovaScreen (NVS) Enzymatic Assay for human p21 Activated Kinase 4 (PAK4) (AID 2283189). In short, it runs like this:
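Cell-free recombinant human PAK4 activity assay; fluorescent substrate and product separated by electrophoretic mobility shift, read 1 h after dosing. Initially tested in duplicate at 25 uM, relative to DMSO baseline.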

Test [9] deals with human AMP-activated Protein Kinase, alpha 1 (AMPKa1), PRKAA1 (gene 5562) (UniProt Q13131). The test can be described thus: NVS_ENZ_hAMPKa1: NovaScreen (NVS) Enzymatic Assay for human AMP-activated Protein Kinase, alpha 1 (AMPKa1) (AID 2283130). In short, it runs like this: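 Recombinant human AMPKα1 activity was measured cell-free by fluorescent substrate conversion with electrophoretic mobility-shift separation, 1 h after dosing. Duplicate single-point screening was at 25 uM; actives (≥30% inhibition) were retested in concentration-response up to 50 uM.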

For test [10], the target named is human Caspase 2 (CASP2), CASP2 (gene 835) (UniProt P42575). Nature of the test: NVS_ENZ_hCASP2: NovaScreen (NVS) Enzymatic Assay for human Caspase 2 (CASP2) (AID 2283135). In short, it runs like this:
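E. coli-expressed enzyme in a cell-free protease assay, fluorescence read 1 h after dosing. Compounds at 25 uM in duplicate, with concentration-response up to 50 uM for hits; loss of signal against DMSO baseline.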

For test [11], the target named is human Protein Tyrosine Phosphatase Receptor Type C (PTPRC), PTPRC (gene 5788) (UniProt P08575). The test can be described thus: NVS_ENZ_hPTPRC: NovaScreen (NVS) Enzymatic Assay for human Protein Tyrosine Phosphatase Receptor Type C (PTPRC) (AID 2283212). Summed up:
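Yeast-extracted human PTPRC used in a cell-free colorimetric enzyme activity read-out, 1 h after dosing. Primary screen in duplicate at 25 uM; actives rerun in concentration-response up to 50 uM, DMSO as baseline.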

In test [12] the target is Norway rat Vesicular Monoamine Transporter (VMAT2), neurotransmitter transporter, Slc18a2 (gene 25549) (UniProt Q01827). The test can be described thus: NVS_TR_rVMAT2: NovaScreen (NVS) Transporter Assay for Norway rat Vesicular Monoamine Transporter (VMAT2), neurotransmitter transporter (AID 2283376).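 Further: actives lower the bound radioligand signal below the DMSO level.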 In short, it runs like this: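 Tissue: rat forebrain extract. Format: competitive radioligand binding, cell-free. Timepoint: 1 h. Readout: filter radiodetection/scintillation. Screen: 25 uM in duplicate, then concentration series for actives. Baseline: DMSO.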

Test [13] concerns the target human Matrix Metalloproteinase-1 (MMP1), MMP1 (gene 4312) (UniProt P03956). The test can be described thus: NVS_ENZ_hMMP1: NovaScreen (NVS) Enzymatic Assay for human Matrix Metalloproteinase-1 (MMP1) (AID 2283181). In short, it runs like this: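 Human MMP1 enzyme activity measured by fluorescence 1 h after dosing, cell-free, with a specific substrate. Screened in duplicate at 25 uM; hits (e.g. 30% inhibition) run in concentration-response up to 50 uM; loss of signal versus DMSO.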

For test [14], the target named is human Neonicotinoid receptor (NNR), CHRNA2 (gene 1135) (UniProt Q15822). Nature of the test: NVS_LGIC_hNNR_NBungSens: NovaScreen (NVS) Ligand-Gated Ion Channel Assay for human Neonicotinoid receptor (NNR) (AID 2283313). In short, it runs like this:
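Radioligand displacement on human neuroblastoma membranes, 2 h, filter-based scintillation counting. Primary screen in duplicate at 25 uM; chemicals passing threshold (e.g. 30% inhibition) run singleton concentration-response to 50 uM; loss of binding fitted versus DMSO.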

In test [15] the target is bovine Gamma-Aminobutyric Acid Type A Receptor BDZ, alpha 1 site (GABARa1), GABRA1 (gene 780973) (UniProt P08219). Nature of the test: NVS_LGIC_bGABARa1: NovaScreen (NVS) Ligand-Gated Ion Channel Assay for bovine Gamma-Aminobutyric Acid Type A Receptor BDZ, alpha 1 site (GABARa1) (AID 2283321). Summed up: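 Radioligand competition binding on bovine cortical membranes, 0.75 h, filter-based scintillation counting. Primary single concentration 25 uM in duplicate; actives rerun in concentration-response to 50 uM max. Loss of signal fitted versus DMSO.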
bovine Gamma-Aminobutyric Acid Type A Receptor BDZ, alpha 1 site (GABARa1), GABRA1 (gene 780973), sequence (P08219 whole entry, looked up): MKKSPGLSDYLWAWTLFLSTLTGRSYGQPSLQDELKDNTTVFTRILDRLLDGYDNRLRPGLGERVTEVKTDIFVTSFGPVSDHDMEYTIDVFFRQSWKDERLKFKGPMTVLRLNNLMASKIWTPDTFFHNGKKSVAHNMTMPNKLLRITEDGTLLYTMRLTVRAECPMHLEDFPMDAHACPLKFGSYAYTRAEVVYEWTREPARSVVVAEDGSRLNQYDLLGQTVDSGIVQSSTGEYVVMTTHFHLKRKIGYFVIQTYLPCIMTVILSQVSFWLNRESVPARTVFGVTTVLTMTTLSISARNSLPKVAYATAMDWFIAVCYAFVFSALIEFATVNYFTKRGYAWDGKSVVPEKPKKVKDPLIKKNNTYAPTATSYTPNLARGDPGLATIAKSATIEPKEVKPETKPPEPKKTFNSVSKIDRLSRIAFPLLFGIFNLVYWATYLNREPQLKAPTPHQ

Test [16] has as its target rat Acetylcholinesterase (AChE), Ache (gene 83817) (UniProt P37136). The test can be described thus: NVS_ENZ_rAChE: NovaScreen (NVS) Enzymatic Assay for rat Acetylcholinesterase (AChE) (AID 2283233). Summed up: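 Rat brain membrane acetylcholinesterase activity measured colorimetrically 0.33 h after compound addition, loss of signal relative to DMSO. Primary screen in duplicate at 25 uM; actives re-run as concentration-response with 50 uM top concentration.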

Test [17] concerns the target Bile acid receptor (Homo sapiens) (UniProt Q96RI1). Nature of the test: NVS_NR_hFXR_Agonist: NovaScreen (NVS) Nuclear Receptor Binding Assay for human Farnesoid X Receptor Agonism (FXR) (AID 2283347). Summed up: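 Cell-free TR-FRET binding assay with extracted human FXR protein, agonist format, read 1 h after dosing. Primary screen at 25 uM single concentration in duplicate, actives retested in concentration series; gain of signal versus DMSO.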

The target in the next test is Caspase-1 (Homo sapiens) (UniProt P29466). The test can be described thus: NVS_ENZ_hCASP1: NovaScreen (NVS) Enzymatic Assay for human Caspase 1 (CASP1) (AID 2283132). Summed up: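 Cell-free enzymatic assay with E. coli-expressed recombinant protein; fluorescence intensity read 1 hour after dosing. Single-concentration duplicate screen at 25 uM, then concentration-response up to 50 uM; activity fitted relative to DMSO, loss of signal meaning inhibition.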

Test [18] has as its target rat Neurotensin Receptor (NTS), Ntsr1 (gene 366274) (UniProt P20789). Nature of the test: NVS_GPCR_rNTS: NovaScreen (NVS) G Protein-Coupled Receptor Assay for rat Neurotensin Receptor (NTS) (AID 2283308). In short, it runs like this:
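Rat forebrain membranes; radioligand binding with competitive displacement, read by filter-based scintillation counting 1 h after dosing. Primary screen in duplicate at 25 uM; actives (e.g., 30% inhibition) rerun in concentration-response up to 50 uM, loss-of-signal versus DMSO.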

For test [19], the target named is human Phosphatase and Tensin Homolog (PTEN), PTEN (gene 5728) (UniProt P60484). The test can be described thus: NVS_ENZ_hPTEN: NovaScreen (NVS) Enzymatic Assay for human Phosphatase and Tensin Homolog (PTEN) (AID 2283203). In short, it runs like this:
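Cell-free recombinant human PTEN with fluorescent substrate; product separated by electrophoretic mobility shift and read by fluorescence 1 h after dosing. Primary screen in duplicate at 25 uM, actives followed in concentration series versus DMSO.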

human Acetylcholinesterase (AChE), ACHE (gene 43), sequence (P22303 whole entry, looked up): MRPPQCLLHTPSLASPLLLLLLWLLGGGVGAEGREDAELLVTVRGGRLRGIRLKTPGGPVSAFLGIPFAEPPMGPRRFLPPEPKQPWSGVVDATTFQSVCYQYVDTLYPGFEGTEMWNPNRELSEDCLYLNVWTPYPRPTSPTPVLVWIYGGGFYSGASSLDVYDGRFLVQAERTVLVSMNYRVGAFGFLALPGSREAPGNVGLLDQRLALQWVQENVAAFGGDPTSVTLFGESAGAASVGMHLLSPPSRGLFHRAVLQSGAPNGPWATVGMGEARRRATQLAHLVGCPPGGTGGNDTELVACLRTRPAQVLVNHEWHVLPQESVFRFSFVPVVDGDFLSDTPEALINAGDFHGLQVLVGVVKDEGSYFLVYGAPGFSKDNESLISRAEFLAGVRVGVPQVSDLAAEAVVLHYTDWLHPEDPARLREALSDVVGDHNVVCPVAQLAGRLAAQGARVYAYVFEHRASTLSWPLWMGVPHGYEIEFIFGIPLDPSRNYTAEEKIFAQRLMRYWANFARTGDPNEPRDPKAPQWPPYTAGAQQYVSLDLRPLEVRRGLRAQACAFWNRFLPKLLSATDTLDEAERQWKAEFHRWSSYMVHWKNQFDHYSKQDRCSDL
human Aurora Kinase A - serine/threonine-protein Kinase 6 (AurA), AURKA (gene 6790), sequence (O14965 whole entry, looked up): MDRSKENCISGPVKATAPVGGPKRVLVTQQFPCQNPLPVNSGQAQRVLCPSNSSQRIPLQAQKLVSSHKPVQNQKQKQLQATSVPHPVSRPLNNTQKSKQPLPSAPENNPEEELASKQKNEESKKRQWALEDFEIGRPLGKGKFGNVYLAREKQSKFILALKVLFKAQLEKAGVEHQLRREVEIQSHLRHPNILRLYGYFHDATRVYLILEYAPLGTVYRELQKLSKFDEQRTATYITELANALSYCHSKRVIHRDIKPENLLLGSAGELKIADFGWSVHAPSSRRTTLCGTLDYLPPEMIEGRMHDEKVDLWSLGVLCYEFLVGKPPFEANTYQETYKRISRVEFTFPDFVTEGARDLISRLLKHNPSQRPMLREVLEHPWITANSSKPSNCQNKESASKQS
human Caspase 2 (CASP2), CASP2 (gene 835), sequence (P42575 whole entry, looked up): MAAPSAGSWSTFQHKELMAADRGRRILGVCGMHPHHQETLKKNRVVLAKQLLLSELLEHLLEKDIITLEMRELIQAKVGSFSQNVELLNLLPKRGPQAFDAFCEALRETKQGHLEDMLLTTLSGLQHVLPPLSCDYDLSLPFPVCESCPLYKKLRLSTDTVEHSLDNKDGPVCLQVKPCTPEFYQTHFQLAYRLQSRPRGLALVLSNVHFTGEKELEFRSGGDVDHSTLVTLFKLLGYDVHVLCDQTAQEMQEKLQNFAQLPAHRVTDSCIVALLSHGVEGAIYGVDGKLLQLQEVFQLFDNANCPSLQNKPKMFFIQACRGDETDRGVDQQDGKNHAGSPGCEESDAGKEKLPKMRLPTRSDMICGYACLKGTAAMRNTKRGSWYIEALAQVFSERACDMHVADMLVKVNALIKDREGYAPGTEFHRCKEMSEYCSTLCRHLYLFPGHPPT
human Neonicotinoid receptor (NNR), CHRNA2 (gene 1135), sequence (Q15822 whole entry, looked up): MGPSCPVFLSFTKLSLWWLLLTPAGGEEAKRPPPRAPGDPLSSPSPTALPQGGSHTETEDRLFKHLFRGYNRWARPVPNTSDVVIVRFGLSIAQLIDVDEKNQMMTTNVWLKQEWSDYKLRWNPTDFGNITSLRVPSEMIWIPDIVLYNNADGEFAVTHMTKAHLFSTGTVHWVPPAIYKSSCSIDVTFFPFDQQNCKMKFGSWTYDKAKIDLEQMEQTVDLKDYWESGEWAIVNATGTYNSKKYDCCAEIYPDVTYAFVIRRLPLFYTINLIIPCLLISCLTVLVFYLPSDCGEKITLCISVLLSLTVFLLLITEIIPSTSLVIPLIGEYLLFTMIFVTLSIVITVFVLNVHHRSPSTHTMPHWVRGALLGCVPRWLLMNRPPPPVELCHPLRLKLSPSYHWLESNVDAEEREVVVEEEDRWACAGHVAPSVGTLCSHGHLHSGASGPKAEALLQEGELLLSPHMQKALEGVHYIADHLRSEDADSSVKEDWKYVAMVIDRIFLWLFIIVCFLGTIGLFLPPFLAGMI
human p21 Activated Kinase 4 (PAK4), PAK4 (gene 10298), sequence (O96013 whole entry, looked up): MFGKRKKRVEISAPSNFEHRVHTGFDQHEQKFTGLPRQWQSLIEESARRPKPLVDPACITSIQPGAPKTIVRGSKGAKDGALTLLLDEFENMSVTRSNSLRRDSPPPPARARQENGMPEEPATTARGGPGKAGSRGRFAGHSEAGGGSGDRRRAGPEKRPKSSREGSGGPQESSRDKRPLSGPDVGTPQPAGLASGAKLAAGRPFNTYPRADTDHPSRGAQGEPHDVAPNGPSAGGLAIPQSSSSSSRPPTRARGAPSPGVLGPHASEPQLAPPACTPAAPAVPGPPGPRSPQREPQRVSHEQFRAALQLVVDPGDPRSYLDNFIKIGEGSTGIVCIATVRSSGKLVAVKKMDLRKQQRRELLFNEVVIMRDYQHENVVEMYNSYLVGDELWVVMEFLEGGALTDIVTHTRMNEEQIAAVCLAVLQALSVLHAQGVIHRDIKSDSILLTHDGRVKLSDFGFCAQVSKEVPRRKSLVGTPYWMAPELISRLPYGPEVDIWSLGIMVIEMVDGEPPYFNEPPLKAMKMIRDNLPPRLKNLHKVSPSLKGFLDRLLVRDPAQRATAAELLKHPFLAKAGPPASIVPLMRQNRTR

For the molecule `O=C(O)Cc1cc(I)c(Oc2cc(I)c(O)c(I)c2)c(I)c1`, the results for the AC50 in test [1] and in test [2] were 2.92 µM (active) and 0.00511 µM (active), respectively. Also, the result in test [3], in test [4], in [5], in test [6] and in test [7] was inactive.

Turning to `CCOC(=O)CCC(=O)OCC`, the result in [1] and in [8] was inactive.

Regarding `CC/C(=C(\c1ccccc1)c1ccc(OCCN(C)C)cc1)c1ccccc1`, the AC50 (commonly the concentration at which the activity in the assay is half-maximal) was 17 µM (active) in [1] and 33.5 µM (active) in [4]. The molecule was called inactive in test [2], in test [6] and in test [7].

For the molecule `O=C(NO)C1(NS(=O)(=O)c2ccc(Oc3ccc(F)cc3)cc2)CCOCC1`, the call in [9], in test [10], in [2], in [4], in test [11] and in test [6] was inactive.

`COc1ccc(-n2nc(C(F)F)cc2-c2ccc(S(C)=O)cc2)cc1` (centres undefined): the molecule was classed as inactive in [1] and in test [8]. For the same molecule, in [12], the AC50 was 4.96 µM (active).

For `CCOC(=O)O[C@H](C)OC(=O)c1ccc2c(c1)cc(C(=O)NC1CCN(C(C)C)CC1)n2Cc1cc(-c2ccc(Cl)s2)on1`, the half-maximal activity concentration (AC50) in [1] is 5.36 µM (active). Moreover, the call in test [13] was inactive.

Consider `COc1cccc(-c2ccc(/C=C\CN3CCCCCC3)cc2Cl)c1`, for which the AC50 in [1] is 22.6 µM (active); in test [14], 22.6 µM (active); in test [15], 11.7 µM (active).

For the molecule `O=C(c1ccc(OCCN2CCCCC2)cc1)c1c(-c2ccc(O)cc2)sc2cc(O)ccc12`, the AC50 in test [1] is 0.0103 µM (active); in test [4] it was 36.2 µM (active); in test [6] it was 31 µM (active); in test [14], 16.7 µM (active). In addition, the molecule was called inactive in test [2].

In the case of `COc1cc(C(C)C)c2c(c1)S(=O)(=O)N(COc1cc(=O)n3cccc(OCCN4CCCCC4)c3n1)C2=O`, the AC50 in test [1] was 5.52 µM (active); in [16], 6.25 µM (active). In addition, the result in test [17] was inactive.

For `O=S(=O)(O)c1ccc(N=Nc2c(O)ccc3cc(S(=O)(=O)O)ccc23)cc1`, the AC50 was 25 µM (active) with Caspase-1 (Homo sapiens) and 20.4 µM (active) in test [10]. Besides, the molecule was classed as inactive in test [11] and in test [18].

For `NC(=O)N(O)[C@@H]1C=C[C@H](Oc2cccc(Oc3ccc(F)cc3)c2)C1`, the molecule was classed as inactive in test [1], in test [10], in test [4], in test [19], in [16] and in test [15]. The AC50 in [14] was 41.2 µM (active).

For `CCCCCCOC(=O)CC(CC(=O)OCCCCCC)(OC(=O)CCC)C(=O)OCCCCCC`, the result in test [1] and in test [10] was inactive.
